Data: PubChem BioAssay AID1159580 (chemical genetic matrix, 2015)
Where “and” joins values, the source holds several entries; their conditions need not be identical. Equal values may be shown once. The whole screen tested about 5,500 compounds, of which about 2,000 (36%) were called active. Roughly 18% stayed inconclusive and do not appear here. Rule as the data show it: active = normalized growth mostly below about 0.91 (no sharp cut-off); inconclusive = no clear call, values can overlap the other calls; inactive = mostly above about 0.92. This is one part of the list.

Experiment: chemical genetic growth profiling, strain panel (AID 1159580);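 also: tested at 20 µM; growth read once vehicle control cultures reached saturation at 30 °C; 1 = growth at the plate median or of vehicle wells; lower values mean less growth of the strain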
Settings: S. cerevisiae deletion strains, growth OD

Measured: normalized growth

O=C(O)COc1cc(Cl)c(Cl)cc1Cl
inactive: locus YAL013W, strain DEP1, active compounds read low 1 | locus YAL021C, strain ccr4, active compounds read low 0.984 | locus YAL026C, strain drs2, active compounds read low 1 | locus YAL030W, strain snc1, active compounds read low 1.01 | locus YBL061C, strain skt5, active compounds read low 1 | locus YBR009C, strain hhf1, active compounds read low 1 | locus YBR021W, strain FUR4, active compounds read low 1.01 | locus YBR023C, strain chs3, active compounds read low 1 | locus YBR171W, strain sec66, active compounds read low 0.998 | locus YBR229C, strain ROT2, active compounds read low 1.01 | locus YBR231C, strain swc5, active compounds read low 1 | locus YBR279W, strain paf1, active compounds read low 1 | locus YCL011C, strain gbp2, active compounds read low 1 | locus YCL016C, strain dcc1, active compounds read low 0.988 | locus YCL029C, strain bik1, active compounds read low 1.02 | locus YCL061C, strain MRC1, active compounds read low 1 | locus YCL069W, strain vba3, active compounds read low 0.993 | locus YCR088W, strain abp1, active compounds read low 1 | locus YDL005C, strain med2, active compounds read low 0.995 | locus YDL035C, strain GPR1, active compounds read low 1.02 | locus YDL040C, strain nat1, active compounds read low 0.994 | locus YDL074C, strain BRE1, active compounds read low 1.01 | locus YDL101C, strain DUN1, active compounds read low 0.982 | locus YDL134C, strain PPH21, active compounds read low 1.01 | locus YDL185W, strain tfp1, active compounds read low 1.03 | locus YDL192W, strain arf1, active compounds read low 1.02 | locus YDR001C, strain nth1, active compounds read low 1.01 | locus YDR069C, strain doa4, active compounds read low 0.994 | locus YDR101C, strain arx1, active compounds read low 1.02 | locus YDR137W, strain rgp1, active compounds read low 1.05 | locus YDR150W, strain NUM1, active compounds read low 1 | locus YDR159W, strain sac3, active compounds read low 0.999 | locus YDR162C, strain NBP2, active compounds read low 1 | locus YDR195W, strain ref2 0.952 | locus YDR297W, strain sur2, active compounds read low 1 | locus YDR318W, strain mcm21, active compounds read low 1.02 | locus YDR334W, strain swr1, active compounds read low 0.998 | locus YDR335W, strain msn5, active compounds read low 0.994 | locus YDR388W, active compounds read low 1.02 | locus YDR392W, strain spt3, active compounds read low 1.01 | locus YDR502C, strain sam2, active compounds read low 1.01 | locus YEL003W, strain gim4, active compounds read low 1.02 | locus YEL037C, strain rad23, active compounds read low 1.01 | locus YEL061C, strain CIN8 (second series), active compounds read low 0.999 | locus YEL061C, strain CIN8, active compounds read low 1 | locus YER015W, strain faa2, active compounds read low 1 | locus YER016W, strain bim1, active compounds read low 1 | locus YER110C, active compounds read low 1.02 | locus YER111C, strain swi4, active compounds read low 0.993 | locus YER155C, strain BEM2 (second series), active compounds read low 0.989 | locus YER155C, strain BEM2, active compounds read low 1.01 | locus YER167W, strain BCK2, active compounds read low 1.02 | locus YFR010W, strain ubp6, active compounds read low 1 | locus YGL078C, strain dbp3, active compounds read low 1.02 | locus YGL086W, strain mad1, active compounds read low 1.01 | locus YGL167C, strain pmr1, active compounds read low 1 | locus YGL173C, strain kem1, active compounds read low 0.994 | locus YGL227W, strain vid30, active compounds read low 1 | locus YGL240W, strain doc1, active compounds read low 0.999 | locus YGL248W, strain PDE1, active compounds read low 1.02 | locus YGL253W, strain hxk2, active compounds read low 0.995 | locus YGR078C, strain PAC10, active compounds read low 1.02 | locus YGR135W, strain pre9, active compounds read low 1.03 | locus YGR229C, strain SMI1, active compounds read low 1.02 | locus YGR252W, strain gcn5, active compounds read low 1.04 | locus YHR013C, strain ard1, active compounds read low 0.997 | locus YHR027C, strain rpn1, active compounds read low 0.998 | locus YHR030C, strain SLT2, active compounds read low 1.01 | locus YHR079C, strain IRE1 (second series), active compounds read low 1.02 | locus YHR079C, strain IRE1, active compounds read low 1.02 | locus YHR094C, strain hxt1, active compounds read low 1.02 | locus YHR129C, strain ARP1, active compounds read low 1.01 | locus YHR142W, strain chs7, active compounds read low 1 | locus YHR200W, strain rpn10, active compounds read low 1.01 | locus YIL066C, strain RNR3, active compounds read low 1.03 | locus YIL073C, strain SPO22, active compounds read low 1.09 | locus YIL125W, strain kgd1, active compounds read low 1.02 | locus YIR030C, strain dcg1, active compounds read low 1.02 | locus YJL092W, strain hpr5, active compounds read low 0.999 | locus YJL095W, strain BCK1 (second series), active compounds read low 0.994 | locus YJL095W, strain BCK1, active compounds read low 1.02 and 1.03 | locus YJL115W, strain asf1, active compounds read low 0.991 | locus YJL129C, strain trk1, active compounds read low 0.998 | locus YJL134W, strain LCB3, active compounds read low 1.01 | locus YJL154C, strain vps35, active compounds read low 0.998 | locus YJL164C, strain tpk1, active compounds read low 1.01 | locus YJL166W, strain qcr8, active compounds read low 1.01 | locus YJL168C, strain set2, active compounds read low 1.02 | locus YJL187C, strain SWE1 (second series), active compounds read low 1.01 | locus YJL187C, strain SWE1, active compounds read low 1 | locus YJR043C, strain POL32, active compounds read low 1.01 | locus YJR066W, strain TOR1, active compounds read low 0.94
